# Screening data: PubChem BioAssay, National Center for Advancing Translational Sciences (NCATS)
# HPGD inh = inhibitors of human 15-hydroxyprostaglandin dehydrogenase (HPGD); purified HPGD, NADH fluorescence kinetic, PGE2 substrate; Potency, µM, inactives show top-dose activity change, negative = inhibition, actives largely listed as inhibitors; AID 894; 4.3% of 150,000 active; active means well fitted inhibition curve with a large enough effect, not every such curve was filed as active; inconclusive means small, poorly fitted or top-dose-only effect, or another doubt; inactive means no such curve, though single readings can be large or run the other way; further: potency means the concentration at half of the fitted maximal effect
# Target sequence (P15428 whole entry, looked up): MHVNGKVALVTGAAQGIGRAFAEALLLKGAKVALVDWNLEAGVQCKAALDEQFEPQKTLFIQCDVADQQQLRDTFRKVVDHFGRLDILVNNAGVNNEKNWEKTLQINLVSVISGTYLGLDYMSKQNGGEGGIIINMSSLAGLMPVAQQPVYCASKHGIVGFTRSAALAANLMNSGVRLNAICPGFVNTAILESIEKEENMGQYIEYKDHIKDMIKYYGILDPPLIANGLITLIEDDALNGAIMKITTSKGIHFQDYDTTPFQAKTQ
#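 NADH formation kinetics: reaction with 30 uM PGE2 and 1 mM NAD+ (final), 20 nM enzyme, Tris-HCl pH 8 with Tween 20, after 15 min compound preincubation at room temperature. Fluorescence change, last versus first of five reads.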
# PNC assembly inh = perinucleolar compartment assembly inhibition | PC3M PTB-GFP, PNC prevalence imaging, 16 h; stronger effect = lower value | activity change (PNC), negative = inhibition, % at 10 µM | 3.1% of 140,000 active | AID 2417;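 active means readout at or below -70, meaning at least 70% loss of cells showing the perinucleolar compartment, a nuclear body marking cancer cells; inconclusive means readout between -30 and a set limit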;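 further: plate controls were DMSO wells for no effect and camptothecin positive control wells for full effect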
#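 Read-out is percentage of cells bearing a perinucleolar compartment, from automated 20x imaging of fixed, Hoechst-stained PC3M PTB-GFP cells. Cells were seeded 4 h, then exposed 16 h to compound (23 nl of library stock) in duplicate plates.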
# ALDH1A1 inh = blocks purified human ALDH1A1 activity; P00352; Purified ALDH1A1, NADH fluorescence, propionaldehyde substrate; Potency, µM (titrated, usually from 75.3 µM), inactives show top-dose activity, negative = inhibition, usual class: inhibitors; 7.3% of 220,000 active; AID 1030; active means well fitted inhibition curve with a large enough effect, not every such curve was filed as active; inconclusive means small, poorly fitted or top-dose-only effect, or another doubt; inactive means no such curve, though single readings can be large or run the other way;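 further: potency means the concentration at half of the fitted maximal effect; plate controls were no enzyme wells and a reference inhibitor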
# Target sequence (P00352 whole entry, looked up): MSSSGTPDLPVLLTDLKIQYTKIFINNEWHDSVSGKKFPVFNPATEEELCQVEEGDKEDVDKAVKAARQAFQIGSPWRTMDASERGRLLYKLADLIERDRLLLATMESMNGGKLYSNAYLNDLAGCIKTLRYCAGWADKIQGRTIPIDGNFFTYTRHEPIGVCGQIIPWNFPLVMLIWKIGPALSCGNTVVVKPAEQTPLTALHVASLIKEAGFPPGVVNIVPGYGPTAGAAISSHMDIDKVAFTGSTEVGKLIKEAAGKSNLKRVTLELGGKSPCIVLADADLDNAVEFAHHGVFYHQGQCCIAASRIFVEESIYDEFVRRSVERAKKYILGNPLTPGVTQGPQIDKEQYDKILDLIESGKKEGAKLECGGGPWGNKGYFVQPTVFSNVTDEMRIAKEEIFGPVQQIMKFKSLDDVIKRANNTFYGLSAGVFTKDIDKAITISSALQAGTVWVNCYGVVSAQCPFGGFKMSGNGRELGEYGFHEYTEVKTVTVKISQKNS
# IMPase inh = cell-permeable inhibitors of inositol monophosphatase (IMPase) | P97697 | CHO-M1 cells, IP1 accumulation, HTRF TR-FRET ratio | inhibition (IP1 accumulation), % at 46.1 µM | 120,000 tested, under 10 active | AID 901; active means well fitted curve in the direction sought with a large enough effect in the signal ratio, not every such curve was filed as active; inconclusive means small, poorly fitted or top-dose-only effect, or a change in a side signal; inactive means no such curve, though single readings can be large or run the other way; the % refers to the signal ratio;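 further: cells stimulated with carbachol in lithium chloride buffer; plate controls were DMSO basal wells for no effect and reference inhibitor wells for full effect; higher means more IMPase inhibition seen as more IP1 and lower FRET ratio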
#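 The IP-One HTRF competitive assay in carbachol-stimulated CHO-M1 cells quantifies cellular IP1. Compounds spanned up to 46 uM final, and activity is expressed as AC50 from concentration-response fits of the ratio and donor data.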
# ALOX12 inhib = 12-hLO (ALOX12) enzyme inhibition; P18054; purified 12-hLO, xylenol orange hydroperoxide absorbance; Potency, µM (series often up to 57.1 µM), inactives show top-dose activity change, negative = inhibition, most hits filed as inhibitors; 0.12% of 150,000 active; further: potency means the concentration at half of the fitted maximal effect; nearly all actives have a fitted effect of over 55% in size
#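 Purified human 12hLO (150 nM), preincubated 15 min with compound, then 40 uM arachidonic acid for 30 min, room temperature, Hepes pH 7.0 with 0.01% Triton X-100. Hydroperoxide detected by ferrous iron/xylenol orange; 573/405 nm absorbance ratio gives reaction progress.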
# IMPase Li cell = membrane-permeable IMPase blocker, potentiated with lithium; CHO-M1 cells, IP1 TR-FRET (IP-One), carbachol + lithium; Potency, µM (top dose mostly 59.4 µM), for inactives: at the top dose activity, negative = IMPase inhibition, actives largely listed as inhibitors; 0.35% of 210,000 active; AID 1457;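 further: IP1 builds up when IMPase is blocked and the TR-FRET signal falls; potency means the concentration at half of the fitted maximal effect; plate controls were basal vehicle for no effect and high inhibitor control for full effect; nearly all actives have a fitted effect of over 50% in size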
#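 Test compounds were applied to CHO-M1 cells previously cultured for 16–30 h at 2000 per well. A small lithium amount accompanied them; after 30 min at 37C, IP1 was quantified by TR-FRET.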
# Active calls of the source: *; ? = inconclusive; · = not tested or not shown; [ ] = dose if it differs, or a comment. Sampled rows, rich in hits. Any-hit rate of the full collection: about 11%. Unless noted, the call rests on the fitted dose curve; in most records, active means well fitted curve in the direction sought with a large enough effect; inconclusive means small, poorly fitted or top-dose-only effect, or another doubt; inactive means no such curve, though single readings can be large; an effect the other way counts as inactive or inconclusive. Unless noted, on the % scale 0 is the no-effect control and ±100 the full control effect.
SMILES,HPGD inh,PNC assembly inh,ALDH1A1 inh,IMPase inh,ALOX12 inhib,IMPase Li cell
COCCNC(=O)CSc1nc2cc3c(cc2c(=O)n1Cc1ccco1)OCO3,-6%,-23,13µM*,1,2%,4%[38.3 µM]
CS(=O)(=O)N1CCC2(CCCN(C(=O)Nc3cccc(C#N)c3)C2)CC1,-2%,·,13%,·,2%,7%
CC(=O)Nc1ccc(NC(=O)C(Cc2ccccc2)NC(=O)C2CCCCC2)cc1 (stereo unspecified),-2%,-119*,-2%,2,2%,-5%
O=C1CCCN1CCC1CCN(C2CC(=O)N(c3ccc(Cl)cc3)C2=O)CC1 (stereo unspecified),-7%,0,20µM*,-16,-24%,-14%[38.3 µM]
Cc1ccc(C2C3=C(CC(C)(C)CC3=O)Nc3onc(C)c32)cc1 (stereo unspecified),?,34,?,-1,-11%,23%[38.3 µM]
O=C(CSCc1ccc(Cl)cc1)Nc1ccccc1O,·,·,-2%,·,·,10%
COc1ccc(CC(=O)Nc2oc(-c3ccccc3)c(-c3ccccc3)c2C#N)cc1OC,?,-100*,1%,1,3%,12%
O=C(NCC1CCCO1)c1sc2ccccc2c1Cl (stereo unspecified),8.9µM*,34,?,-5,-2%,-4%
C=CCN1C(=O)/C(=c2\sc3nc(=O)c(Cc4ccccc4Cl)nn3c2=O)c2ccccc21,·,·,3.5µM*,·,·,·
Cc1c(C(=O)NCCSCc2ccco2)cccc1[N+](=O)[O-],-20%,-20,-5%,·,1%,-1%
COc1cc(C2CC(=O)N3CN(Cc4ccco4)CSC3=C2C#N)ccc1OCc1ccccc1 (stereo unspecified),25µM*,-23,7.9µM*,2,-19%,15%[38.3 µM]
CCCn1c(CNc2ccccc2O)nc2ccccc21,-3%,9,13µM*,5,-15%,11%[38.3 µM]
O=C1CC(NC23CC4CC(CC(C4)C2)C3)C(=O)N1c1ccc2c(c1)OCO2 (stereo unspecified),-5%,-16,11µM*,2,-1%,1%[38.3 µM]
CC12C=CC(=O)C=C1[C@@H](F)CC1C2C(O)CC2(C)C1CC[C@]2(O)C(=O)CO (stereo partly specified),-8%,·,1%,·,-3%[0.00818 µM],1%
O=C(/C=C/c1ccccc1)NCCSCc1ccccc1Cl,10µM*,-91*,2.2µM*,-2,-1%,22%
COCCn1c(=O)c(-c2cccc(C#N)c2)nc2cnc(N3CCN(C)CC3)nc21,·,·,?,·,·,-3%
Cc1ccc(-n2ncc3c(=O)[nH]c(SCC(=O)N4CCCC4)nc32)cc1C,16µM*,21,-1%,·,3%,-2%
O=C(COC(=O)CNS(=O)(=O)c1ccc2ccccc2c1)Nc1ccccc1Sc1ccccc1,-8%,50,18µM*,-4,-4%,1%
O=C(NC(=S)N1CCN(c2ccccn2)CC1)c1ccccc1,-9%,-92*,-13%,·,-3%,-1%
COc1cc(OC)cc(C(=O)Nn2cc(C(=O)Nc3c(F)cccc3F)c3ccccc3c2=O)c1,-5%,-113*,11%,·,-6%,1%
C=C(C(C)=O)C(O)c1ccccc1 (stereo unspecified),?,·,4%,·,·,58%
C#Cc1ccc(C(=O)NCc2ccc(N3CCCC3=O)cc2)cc1,·,·,?,·,·,3%
CCOC(=O)c1sc(N(Cc2ccccc2)C(=O)COC(=O)c2ccccc2O)nc1C,20µM*,-29,-7%,·,3%,8%
Cc1ccc(CNC(=O)C(C)OC(=O)c2ccco2)cc1 (stereo unspecified),-13%,?,3%,-2,-1%,2%[38.3 µM]
COc1ccc(C(=O)N2CCC3(CCCN(C(=O)NC(C)C)C3)CC2)cc1,-2%,·,13%,·,-1%,0%
SMILES,HPGD inh,PNC assembly inh,ALDH1A1 inh,IMPase inh,ALOX12 inhib,IMPase Li cell
CCOC(=O)C1CSc2[nH]c(=O)sc2C1c1ccccc1 (stereo unspecified),-7%,5,28µM*,1,-1%,1%[38.3 µM]
Oc1ccccc1C=NC1=NN(c2cccc(C(F)(F)F)c2)CC1,-20%,-15,22µM*,1,?,18%
O=C(CC1CCCCC1)NC1CCCC1,18µM*,36,10%,8,1%,7%[38.3 µM]
Cc1c(NS(=O)(=O)c2ccc3c(c2)OCCO3)cccc1-c1nc2cccnc2s1,-27%,?,16µM*,7,-4%,59%[38.3 µM]
O=S1(=O)C=C(Oc2ccc3ccccc3c2)c2ccccc21,-25%,31,10µM*,3,-9%,4%[38.3 µM]
O=C(NCC1CCCO1)c1nc2c(nnn2Cc2ccccc2Cl)c(=O)[nH]1 (stereo unspecified),13µM*,-5,6%,?,0%,-4%
CCC1=C(OC(=O)N(CC)CC)N2C(=O)OC(=NCC(=O)OC)[C@]2(Cc2ccccc2)[C@H]2C1=CC[C@H]1C(=O)NC(=O)[C@H]12,-3%,·,-11%,·,2%,-2%
CN(Cc1ccccc1)C(=O)C1CCN(S(=O)(=O)c2cc([N+](=O)[O-])ccc2Cl)CC1,·,27,6.3µM*,6,-6%,·
Cc1cccc(N(C(=O)Cn2nnc(-c3ccccc3F)n2)C(C(=O)NC(C)(C)C)c2ccncc2)c1 (stereo unspecified),·,·,5%,·,·,6%
Cc1cccc(N2CCN(C(=O)C3CCCCC3)CC2)c1C,-14%,-30,-11%,8,-3%,-3%[38.3 µM]
S=c1[nH]c2ccc(Cl)cc2[nH]1,10µM*,5,8.9µM*,23,-6%,3%
O=C(CSc1nc2c([nH]c3ccccc32)c(=O)n1-c1ccccc1)N1CCOCC1,-14%,?,2.5µM*,8,-3%,20%[38.3 µM]
O=c1c(-c2cccs2)nc2cnc(N3CCNCC3)nc2n1C1CC1,·,·,?,·,·,-2%
O=C(CCCn1c(=O)[nH]c2ccc(Br)cc2c1=O)NCc1ccc(Cl)cc1,·,·,-12%,·,·,?
CCOC(=O)Nc1nc(-c2ccccc2)c(C(=O)c2ccccc2)s1,-19%,-83*,?,-7,-2%,?
Cc1ccc2cc(CCNC(=O)c3ccc(S(=O)(=O)N4CCCCC4)cc3)c(=O)[nH]c2c1,·,·,14µM*,·,·,6%
CC1=CC(C)(C)NC(=S)N1c1ccccc1C,·,·,-6%,·,·,6%
CCOC(=O)C1CCCN(c2cc(C)nc3cc(-c4ccc(Cl)cc4)nn23)C1 (stereo unspecified),?,-100*,?,2,6%,15%
CC(=O)n1c(Cl)c(NC(=O)CCl)c2ccccc21,-7%,6,22µM*,3,5%,2%[38.3 µM]
COc1ccc(CC(=O)NCc2cccs2)cc1,-28%,0,3%,12,-3%,0%[38.3 µM]
CC(C)[C@@H](CC(=O)N[C@@H]1CCCC[C@H]1C(=O)N[C@H](CC(=O)N[C@@H](CCC(=O)O)CC(=O)O)Cc1c[nH]c2ccccc12)NC(=O)C[C@H](Cc1ccccc1)NC(=O)[C@@H]1CCCC[C@H]1N,-10%,·,-13%,·,-5%,23%
COc1ccc(-c2cc(C(F)(F)F)n3nc(C(=O)NCc4ccco4)cc3n2)cc1,?,-114*,?,-5,-4%,0%[38.3 µM]
